For assay [1], the target named is Vascular endothelial growth factor receptor 3 (Homo sapiens) (UniProt P35916). To be noted: at 10 µM.
The target in assay [2] is Macrophage colony-stimulating factor 1 receptor (Homo sapiens) (UniProt P07333). The settings on record: at 1 µM.
The target is the same in assay [3]. The settings on record: at 10 µM.
The target of assay [4] is Tyrosine-protein kinase Fyn (Homo sapiens) (UniProt P06241). The settings on record: at 1 µM.
Assay [5] shares this target. The settings on record: at 10 µM.
In assay [6] the target is T1, Mitogen-activated protein kinase kinase kinase kinase 2 (Homo sapiens) (UniProt Q12851).
T1 sequence (whole entry): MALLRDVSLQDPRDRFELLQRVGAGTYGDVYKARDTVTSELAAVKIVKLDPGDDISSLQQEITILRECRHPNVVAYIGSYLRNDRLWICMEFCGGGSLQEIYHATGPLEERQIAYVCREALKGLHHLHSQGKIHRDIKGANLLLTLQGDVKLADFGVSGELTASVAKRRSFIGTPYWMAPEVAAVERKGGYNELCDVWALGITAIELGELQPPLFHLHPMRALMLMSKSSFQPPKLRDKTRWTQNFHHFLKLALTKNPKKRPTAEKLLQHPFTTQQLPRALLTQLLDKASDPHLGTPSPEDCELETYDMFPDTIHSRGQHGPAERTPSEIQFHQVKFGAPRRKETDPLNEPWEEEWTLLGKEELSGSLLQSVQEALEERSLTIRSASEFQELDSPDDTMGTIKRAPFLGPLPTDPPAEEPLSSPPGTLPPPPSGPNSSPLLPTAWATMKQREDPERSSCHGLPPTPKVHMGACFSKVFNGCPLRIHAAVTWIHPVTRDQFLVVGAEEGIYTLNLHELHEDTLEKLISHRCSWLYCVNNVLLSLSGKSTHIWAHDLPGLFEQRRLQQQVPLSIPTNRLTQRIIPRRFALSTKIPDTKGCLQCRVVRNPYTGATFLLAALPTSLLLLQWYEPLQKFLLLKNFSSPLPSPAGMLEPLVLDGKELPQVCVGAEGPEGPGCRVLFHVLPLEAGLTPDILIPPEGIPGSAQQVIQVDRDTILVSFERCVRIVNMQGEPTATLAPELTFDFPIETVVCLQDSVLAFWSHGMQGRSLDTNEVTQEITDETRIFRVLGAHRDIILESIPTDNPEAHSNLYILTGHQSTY
To be noted: at 1 µM.

Assay [7] deals with T1, Mitogen-activated protein kinase kinase kinase kinase 2 (Homo sapiens). The settings on record: at 10 µM.
For assay [8], the target named is G protein-coupled receptor kinase 5 (Homo sapiens) (UniProt P34947). The settings on record: at 10 µM.
Assay [9] deals with G protein-coupled receptor kinase 6 (Homo sapiens) (UniProt P43250). The settings on record: at 10 µM.
The target in assay [10] is T2, Rhodopsin kinase GRK7 (Homo sapiens) (UniProt Q8WTQ7).
T2 sequence (whole entry): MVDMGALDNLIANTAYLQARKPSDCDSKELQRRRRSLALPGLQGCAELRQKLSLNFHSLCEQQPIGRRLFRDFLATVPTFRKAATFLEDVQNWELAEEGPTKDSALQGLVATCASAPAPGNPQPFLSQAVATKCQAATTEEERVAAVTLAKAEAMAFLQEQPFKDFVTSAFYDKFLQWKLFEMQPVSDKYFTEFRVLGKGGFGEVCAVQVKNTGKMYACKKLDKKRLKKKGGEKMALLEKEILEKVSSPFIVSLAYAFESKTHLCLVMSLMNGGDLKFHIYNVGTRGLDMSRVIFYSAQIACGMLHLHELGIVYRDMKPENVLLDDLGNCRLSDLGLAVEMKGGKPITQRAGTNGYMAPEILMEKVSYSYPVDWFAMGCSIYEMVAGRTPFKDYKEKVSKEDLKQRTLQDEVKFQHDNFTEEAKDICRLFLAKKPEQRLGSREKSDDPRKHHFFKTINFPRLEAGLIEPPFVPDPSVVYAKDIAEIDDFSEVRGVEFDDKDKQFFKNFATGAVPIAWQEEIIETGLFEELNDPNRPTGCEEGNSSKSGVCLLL
The settings on record: at 1 µM.

Assay [11] concerns the target Glycogen synthase kinase-3 alpha (Homo sapiens) (UniProt P49840). To be noted: at 1 µM.
For assay [12] the target is unchanged. The settings on record: at 10 µM.
The target of assay [13] is Glycogen synthase kinase-3 beta (Homo sapiens) (UniProt P49841). The settings on record: at 1 µM.
The target is the same in assay [14]. To be noted: at 10 µM.
Assay [15] concerns the target Homeodomain-interacting protein kinase 1 (Homo sapiens) (UniProt Q86Z02). The settings on record: at 1 µM.
The target is the same in assay [16]. To be noted: at 10 µM.
Assay [17] has as its target Homeodomain-interacting protein kinase 2 (Homo sapiens) (UniProt Q9H2X6). The settings on record: at 1 µM.
For assay [18] the target is unchanged. The settings on record: at 10 µM.
Assay [19] addresses T2, Rhodopsin kinase GRK7 (Homo sapiens). The settings on record: at 10 µM.
Assay [20] addresses Homeodomain-interacting protein kinase 3 (Homo sapiens) (UniProt Q9H422). The settings on record: at 1 µM.

The values below come from ChEMBL document CHEMBL2218924, “A broad activity screen in support of a chemogenomic map for kinase signalling research and drug discovery” (Biochem J, 2013).

Chain of Glycogen synthase kinase-3 alpha (Homo sapiens) (P49840 2-483 limits assumed): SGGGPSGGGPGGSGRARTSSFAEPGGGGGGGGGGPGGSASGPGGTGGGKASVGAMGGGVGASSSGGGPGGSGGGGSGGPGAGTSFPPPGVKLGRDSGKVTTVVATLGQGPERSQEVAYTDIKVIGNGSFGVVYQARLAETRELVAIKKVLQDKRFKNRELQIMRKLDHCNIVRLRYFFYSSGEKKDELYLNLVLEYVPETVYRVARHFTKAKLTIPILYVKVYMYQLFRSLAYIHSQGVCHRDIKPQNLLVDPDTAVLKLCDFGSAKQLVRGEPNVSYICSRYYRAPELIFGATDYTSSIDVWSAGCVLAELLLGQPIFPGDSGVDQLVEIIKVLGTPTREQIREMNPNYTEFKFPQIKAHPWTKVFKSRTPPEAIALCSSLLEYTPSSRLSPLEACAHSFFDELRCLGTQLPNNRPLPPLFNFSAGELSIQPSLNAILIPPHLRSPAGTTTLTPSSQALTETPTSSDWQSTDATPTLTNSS
Chain of G protein-coupled receptor kinase 6 (Homo sapiens) (P43250 whole entry, looked up): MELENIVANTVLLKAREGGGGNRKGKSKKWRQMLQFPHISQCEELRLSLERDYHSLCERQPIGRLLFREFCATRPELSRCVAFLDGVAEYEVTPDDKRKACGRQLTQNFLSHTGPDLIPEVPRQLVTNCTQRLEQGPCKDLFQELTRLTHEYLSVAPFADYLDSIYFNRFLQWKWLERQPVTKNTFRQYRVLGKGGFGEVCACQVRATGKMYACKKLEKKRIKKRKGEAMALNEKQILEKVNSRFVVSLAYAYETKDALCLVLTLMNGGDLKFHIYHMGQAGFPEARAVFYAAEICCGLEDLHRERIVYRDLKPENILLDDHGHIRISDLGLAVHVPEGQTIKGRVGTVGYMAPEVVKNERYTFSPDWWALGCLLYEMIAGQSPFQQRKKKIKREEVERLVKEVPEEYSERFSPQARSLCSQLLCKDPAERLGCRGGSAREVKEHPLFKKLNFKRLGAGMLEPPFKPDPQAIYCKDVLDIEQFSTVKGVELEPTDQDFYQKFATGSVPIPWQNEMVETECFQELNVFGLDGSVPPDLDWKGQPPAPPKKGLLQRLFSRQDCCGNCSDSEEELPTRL
Chain of Homeodomain-interacting protein kinase 2 (Homo sapiens) (Q9H2X6 whole entry, looked up): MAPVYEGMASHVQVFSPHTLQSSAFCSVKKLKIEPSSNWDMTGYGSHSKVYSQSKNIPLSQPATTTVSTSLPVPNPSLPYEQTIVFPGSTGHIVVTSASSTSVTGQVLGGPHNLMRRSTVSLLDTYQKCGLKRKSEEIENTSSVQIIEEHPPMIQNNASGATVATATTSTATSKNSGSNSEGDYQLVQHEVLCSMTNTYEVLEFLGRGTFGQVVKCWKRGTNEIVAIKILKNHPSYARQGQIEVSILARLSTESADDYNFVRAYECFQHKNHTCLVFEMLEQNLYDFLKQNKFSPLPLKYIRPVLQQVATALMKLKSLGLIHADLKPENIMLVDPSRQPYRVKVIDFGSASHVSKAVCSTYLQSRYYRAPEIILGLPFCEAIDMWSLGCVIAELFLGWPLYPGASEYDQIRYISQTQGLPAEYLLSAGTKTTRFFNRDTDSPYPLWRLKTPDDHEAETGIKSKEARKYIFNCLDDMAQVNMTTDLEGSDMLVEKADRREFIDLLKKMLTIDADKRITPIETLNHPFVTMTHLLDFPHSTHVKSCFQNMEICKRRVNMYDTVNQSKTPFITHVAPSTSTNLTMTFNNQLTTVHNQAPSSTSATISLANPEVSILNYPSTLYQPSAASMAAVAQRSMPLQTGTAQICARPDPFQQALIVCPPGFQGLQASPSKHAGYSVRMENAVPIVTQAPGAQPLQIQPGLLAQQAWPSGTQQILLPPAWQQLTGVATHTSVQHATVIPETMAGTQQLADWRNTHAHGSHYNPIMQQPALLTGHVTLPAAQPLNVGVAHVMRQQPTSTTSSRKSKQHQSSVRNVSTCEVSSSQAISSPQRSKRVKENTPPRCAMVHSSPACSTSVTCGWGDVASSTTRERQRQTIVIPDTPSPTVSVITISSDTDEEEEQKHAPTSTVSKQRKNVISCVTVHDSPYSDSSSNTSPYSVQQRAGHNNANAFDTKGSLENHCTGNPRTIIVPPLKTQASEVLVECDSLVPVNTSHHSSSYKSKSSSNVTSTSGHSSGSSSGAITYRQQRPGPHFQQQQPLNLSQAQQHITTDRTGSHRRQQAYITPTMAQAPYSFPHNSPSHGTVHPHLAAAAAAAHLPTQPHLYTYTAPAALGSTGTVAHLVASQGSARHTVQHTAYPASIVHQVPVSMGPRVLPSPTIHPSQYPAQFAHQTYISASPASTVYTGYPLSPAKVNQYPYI
Chain of G protein-coupled receptor kinase 5 (Homo sapiens) (P34947 whole entry, looked up): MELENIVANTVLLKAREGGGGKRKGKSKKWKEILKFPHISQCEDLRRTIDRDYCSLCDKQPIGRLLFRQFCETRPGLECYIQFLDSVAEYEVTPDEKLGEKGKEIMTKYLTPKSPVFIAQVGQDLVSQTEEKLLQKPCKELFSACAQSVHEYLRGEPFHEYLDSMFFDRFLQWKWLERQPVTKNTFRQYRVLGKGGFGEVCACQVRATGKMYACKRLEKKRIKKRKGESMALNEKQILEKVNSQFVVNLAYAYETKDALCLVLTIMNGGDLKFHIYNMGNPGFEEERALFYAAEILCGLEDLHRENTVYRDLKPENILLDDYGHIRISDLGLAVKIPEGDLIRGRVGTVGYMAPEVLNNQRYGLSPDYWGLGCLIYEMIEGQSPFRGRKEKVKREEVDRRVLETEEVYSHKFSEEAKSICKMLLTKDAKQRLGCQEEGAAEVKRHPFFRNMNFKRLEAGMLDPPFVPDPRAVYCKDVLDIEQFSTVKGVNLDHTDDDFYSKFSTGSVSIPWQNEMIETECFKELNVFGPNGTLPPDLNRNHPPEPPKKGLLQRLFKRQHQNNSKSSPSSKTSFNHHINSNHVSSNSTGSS
Chain of Tyrosine-protein kinase Fyn (Homo sapiens) (P06241 2-537 limits assumed): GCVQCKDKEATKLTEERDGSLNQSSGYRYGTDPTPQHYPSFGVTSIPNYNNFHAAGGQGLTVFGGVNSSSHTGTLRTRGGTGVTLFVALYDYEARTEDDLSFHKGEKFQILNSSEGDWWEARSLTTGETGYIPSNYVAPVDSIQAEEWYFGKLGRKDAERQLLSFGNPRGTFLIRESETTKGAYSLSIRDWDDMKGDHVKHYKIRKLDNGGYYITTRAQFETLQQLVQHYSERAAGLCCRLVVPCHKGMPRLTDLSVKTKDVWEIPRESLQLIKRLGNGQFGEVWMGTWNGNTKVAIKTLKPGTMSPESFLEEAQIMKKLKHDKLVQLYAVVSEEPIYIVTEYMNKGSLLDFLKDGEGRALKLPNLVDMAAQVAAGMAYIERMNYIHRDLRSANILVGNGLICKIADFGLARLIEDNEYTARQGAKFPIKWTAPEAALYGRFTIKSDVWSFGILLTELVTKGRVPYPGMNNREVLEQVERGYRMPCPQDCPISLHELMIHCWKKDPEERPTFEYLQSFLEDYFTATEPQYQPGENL
Chain of Macrophage colony-stimulating factor 1 receptor (Homo sapiens) (P07333 whole entry): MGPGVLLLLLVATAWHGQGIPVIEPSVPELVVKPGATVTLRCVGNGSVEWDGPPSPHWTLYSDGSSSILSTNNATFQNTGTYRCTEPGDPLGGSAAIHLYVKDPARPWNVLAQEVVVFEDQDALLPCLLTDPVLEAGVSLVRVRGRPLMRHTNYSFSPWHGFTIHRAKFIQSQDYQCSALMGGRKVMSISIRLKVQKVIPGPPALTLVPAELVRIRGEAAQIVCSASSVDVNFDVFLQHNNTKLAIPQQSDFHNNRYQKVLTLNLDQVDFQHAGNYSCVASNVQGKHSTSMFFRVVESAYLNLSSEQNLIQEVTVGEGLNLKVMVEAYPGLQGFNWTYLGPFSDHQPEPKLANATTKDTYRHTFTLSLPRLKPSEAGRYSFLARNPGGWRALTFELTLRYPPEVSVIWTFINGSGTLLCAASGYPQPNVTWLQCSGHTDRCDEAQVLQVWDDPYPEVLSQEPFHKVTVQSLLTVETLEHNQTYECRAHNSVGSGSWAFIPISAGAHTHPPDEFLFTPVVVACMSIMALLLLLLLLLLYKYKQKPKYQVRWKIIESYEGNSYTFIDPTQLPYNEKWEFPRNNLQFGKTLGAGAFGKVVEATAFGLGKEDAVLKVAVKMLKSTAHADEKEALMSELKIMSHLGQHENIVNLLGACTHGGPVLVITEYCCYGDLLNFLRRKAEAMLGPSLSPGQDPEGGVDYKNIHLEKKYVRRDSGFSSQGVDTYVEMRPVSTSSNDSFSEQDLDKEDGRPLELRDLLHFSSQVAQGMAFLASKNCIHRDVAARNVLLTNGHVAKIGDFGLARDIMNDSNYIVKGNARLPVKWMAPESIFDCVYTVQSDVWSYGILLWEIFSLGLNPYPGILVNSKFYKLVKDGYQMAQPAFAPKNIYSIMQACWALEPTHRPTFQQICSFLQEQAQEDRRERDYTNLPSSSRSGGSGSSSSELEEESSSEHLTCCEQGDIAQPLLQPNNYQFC
Chain of Glycogen synthase kinase-3 beta (Homo sapiens) (P49841 whole entry, looked up): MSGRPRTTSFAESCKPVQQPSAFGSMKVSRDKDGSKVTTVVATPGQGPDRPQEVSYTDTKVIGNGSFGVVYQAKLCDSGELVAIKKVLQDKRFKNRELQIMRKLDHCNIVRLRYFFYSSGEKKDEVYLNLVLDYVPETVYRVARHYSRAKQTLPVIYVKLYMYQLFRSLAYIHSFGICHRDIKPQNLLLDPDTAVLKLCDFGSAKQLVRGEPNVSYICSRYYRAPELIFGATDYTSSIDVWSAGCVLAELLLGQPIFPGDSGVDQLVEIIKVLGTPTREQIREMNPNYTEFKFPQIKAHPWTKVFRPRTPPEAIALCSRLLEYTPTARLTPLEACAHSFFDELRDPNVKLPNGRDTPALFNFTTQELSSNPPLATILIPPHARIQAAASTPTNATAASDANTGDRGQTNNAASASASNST

`Nc1ncnc2[nH]nc(Nc3ccc(F)cc3)c12`: the residual activity was determined as 41% in assay [1]; 69% in assay [2]; 27% in [3]; 54% in [4]; 17% in assay [5]; 98% in [6]. The residual activity turned out to be 49% in assay [7]; 97% in assay [8]; 97% in assay [9]; 110% in assay [10]; 98% in assay [11]; 90% in [12]. The residual activity in assay [13] was determined as 100%; in [14] it was 93%; in [15], 108%; in [16], 96%; in assay [17], 100%; in assay [18], 92%.

For `O=c1cc(N2CCOCC2)oc2c1ccc1ccccc12`, the residual activity in [1] was found to be 92%; in assay [2] it was 111%; in assay [3], 102%; in assay [4] it was 83%; in [5], 102%; in [6] it was 91%. Also, the residual activity in assay [7] amounted to 86%; in [8] it was 96%; in assay [9], 92%; in assay [10] it was 98%; in assay [19], 87%; in [12], 80%. For the same compound, the residual activity stood at 101% in assay [13]; 73% in [14]; 90% in [15]; 50% in assay [16]; 70% in assay [17]; 22% in assay [18]. Moreover, in assay [20], the residual activity was 71%.

As for `NC(=O)Nc1sc(-c2ccc(F)cc2)cc1C(N)=O`, the residual activity in assay [1] is 0%; in [2] it was 11%; in assay [3], 2%; in assay [4], 24%; in assay [5], 5%; in assay [6], 25%. The residual activity turned out to be 5% in [7]; 82% in assay [8]; 74% in [9]; 67% in assay [10]; 19% in assay [19]; 64% in assay [11]. Also, the residual activity in assay [12] is 29%; in assay [15], 106%; in assay [16] it was 87%; in [17], 94%; in [18] it was 67%; in assay [20], 100%.

For `O=C(CCCc1ccc(-c2ccccc2F)cc1)Nc1ccc(O)cc1`, the residual activity in assay [1] was 83%; in assay [2], 97%; in assay [3] it was 43%; in assay [4], 82%; in assay [5], 72%; in [6] it was 96%. Further, the residual activity was 89% in assay [7]; 91% in assay [8]; 90% in [9]; 104% in [10]; 86% in assay [19]; 84% in assay [12]. Also, the residual activity in assay [13] is 102%; in [14], 79%; in assay [15], 108%; in [16] it was 104%; in [17], 111%; in [18] it was 105%. The residual activity in assay [20] was determined as 103%.

Take `O=C(NC(NC(=S)Nc1ccc(F)c([N+](=O)[O-])c1)C(Cl)(Cl)Cl)C(c1ccccc1)c1ccccc1` (stereo unspecified): the residual activity in assay [1] was 76%; in [2] it was 89%; in [3], 71%; in [4], 104%; in assay [5] it was 58%; in assay [6], 88%. Also, the residual activity in assay [7] is 74%; in assay [8] it was 100%; in assay [9], 87%; in assay [10], 86%; in assay [19], 98%; in assay [12] it was 89%. Moreover, the residual activity was 99% in assay [15]; 93% in assay [16]; 104% in assay [17]; 77% in assay [18]; 96% in [20].

Turning to `O=C1NC(=O)C(c2cn(CCCO)c3ncccc23)=C1c1cnccn1`, the residual activity was determined as 30% in assay [1]; 54% in assay [2]; 49% in assay [3]; 69% in assay [4]; 87% in [5]; 86% in assay [6]. For the same compound, the residual activity came out at 79% in assay [7]; 93% in assay [8]; 6% in assay [11]; 3% in assay [12]; 34% in assay [13]; 10% in [14]. For the same compound, the residual activity worked out at 93% in [15], 93% in assay [16], 56% in [17] and 52% in [18].

For `CCOC(=O)c1c(C)[nH]c(/C=C2\C(=O)Nc3ccccc32)c1C`, the residual activity in assay [1] stood at 3%; in assay [2] it was 20%; in assay [3], 9%; in assay [4], 87%; in assay [5], 99%; in assay [6] it was 89%. The residual activity turned out to be 77% in assay [7]; 94% in [9]; 129% in assay [12]; 99% in assay [13]; 80% in assay [14].

Turning to `Nc1nc(Nc2ccc(S(N)(=O)=O)cc2)nn1C(=O)c1c(F)cccc1F`, the residual activity was 0% in assay [1]; 30% in assay [2]; 7% in assay [3]; 51% in [4]; 10% in [5]; 33% in assay [6]. Moreover, the residual activity turned out to be 6% in assay [7]; 24% in assay [8]; 55% in [10]; 6% in assay [19]; 11% in [11]; 4% in assay [12]. The residual activity was determined as 23% in [13]; 3% in assay [14]; 75% in assay [15]; 18% in assay [16]; 48% in [17]; 6% in [18].

As for `COc1cc2nccc(Oc3ccc(NC(=O)Nc4cc(C)on4)c(Cl)c3)c2cc1OC`, the residual activity in assay [1] is -1%; in assay [2] it was 0%; in assay [3], 0%; in [4] it was 5%; in [5], 1%; in assay [6] it was 47%. In addition, the residual activity stood at 17% in assay [7]; 104% in assay [8]; 105% in [10]; 107% in assay [11]; 123% in [12]; 96% in assay [15]. Moreover, in assay [16], the residual activity came out at 106%.

As for `O=C1Cc2c([nH]c3ccc(Br)cc23)-c2ccccc2N1`, the residual activity in assay [1] worked out at 22%; in [2] it was 49%; in assay [3], 23%; in assay [4] it was 31%; in assay [5] it was 11%; in [6] it was 6%. In addition, the residual activity was -1% in assay [7]; 96% in [8]; 8% in assay [13]; 7% in assay [14]; 90% in [16]; 98% in [17]. Besides, the residual activity in [18] is 64%.

As for `O=C1Nc2ccc(Cl)cc2/C1=C/c1cc(Cl)c(O)c(Cl)c1`, the residual activity in assay [1] came to 1%; in assay [2], 7%; in assay [3] it was 1%; in assay [4], 67%; in [5], 25%; in assay [6], 46%. Moreover, the residual activity in assay [7] was 14%; in assay [9], 82%; in assay [10] it was 91%; in assay [19], 79%; in assay [11], 75%; in assay [12], 30%. Also, the residual activity in [13] stood at 84%; in assay [14] it was 44%; in assay [15] it was 93%; in [16], 88%; in [17], 76%; in [18] it was 22%. Moreover, in [20], the residual activity is 79%.

For `Nc1ncnc2c1c(-c1ccc(Oc3ccccc3)cc1)cn2C1CCCC1`, the residual activity came out at 0% in assay [1]; 18% in assay [2]; 1% in [3]; 0% in [4]; 0% in assay [5]; 87% in assay [6]. For the same compound, the residual activity in assay [7] amounted to 54%; in [8], 89%; in assay [9], 73%; in assay [10], 87%; in assay [19], 69%; in assay [11], 104%. Also, the residual activity in assay [12] was 112%; in [13] it was 88%; in assay [15], 86%; in assay [16] it was 98%; in [17] it was 96%; in [18] it was 75%. In assay [20], the residual activity was 86%.

Regarding `Nc1n[nH]c2nc3ccccc3nc12`, the residual activity in assay [1] is 44%; in [2], 74%; in [3] it was 66%; in assay [4], 73%; in assay [5] it was 73%; in [6], 78%. Moreover, the residual activity in assay [7] amounted to 37%; in assay [8], 94%; in assay [9], 85%; in assay [11] it was 81%; in assay [12] it was 50%; in assay [13] it was 100%. For the same compound, the residual activity in assay [14] is 80%; in assay [16], 87%; in assay [17] it was 98%; in assay [18], 59%.
